Here are results for 4 compounds from PubChem BioAssay (NCATS).

Values joined by “and” are separate entries in the source; they are usually repeats but may differ in a detail not shown here. Identical values can stand only once. Records with an inconclusive call do not appear. Active and inactive are the calls of the source. Calls follow the shape of the dose curve; as a rule, active = well fitted curve in the direction sought with a large enough effect; inconclusive = small, poorly fitted or top-dose-only effect, or another doubt; inactive = no such curve, though single readings can be large; an effect the other way counts as inactive or inconclusive.

The nature of assay [1]: qHTS of pediatric cancer cell lines to identify multiple opportunities for drug repurposing: Confirmatory screen for SK-N-MC cells (AID 1347111).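 Also: cells exposed to compound for 48 h before the readout; nearly all actives have a fitted effect of over 70% in size.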 Also: potency is read from the fitted curve at half-maximal effect. In a few lines: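 Metabolically active cells were quantified by ATP-dependent luminescence (CellTiter-Glo, 15 min at room temperature) following 48 h treatment. Cells had been plated at 500-1,000 per well and settled for 5 h beforehand.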
A general note: Quantitative high-throughput screening tests each substance at several concentrations.

A short description of assay [2]: qHTS of pediatric cancer cell lines to identify multiple opportunities for drug repurposing: Confirmatory screen for BT-12 cells (AID 1347112). Also: nearly all actives have a fitted effect of over 55% in size. Also: potency is read from the fitted curve at half-maximal effect. In a few lines: (§1)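 Cells (500-1,000/well) in growth media were settled 5 h at 37 degrees C, then given compounds for 48 h. Viability was read as CellTiter-Glo luminescence. Primary runs used MIPE at 11 points (0.78 nM-46 µM) and NPC at 8 points (0.59 nM-46 µM); follow-ups used 11 points.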

Assay [3] is described as follows: qHTS of pediatric cancer cell lines to identify multiple opportunities for drug repurposing: Confirmatory screen for LAN-5 cells (AID 1347113). Also: nearly all actives have a fitted effect of over 65% in size. Also: potency is read from the fitted curve at half-maximal effect. The essentials:
as §1

A short description of assay [4]: qHTS of pediatric cancer cell lines to identify multiple opportunities for drug repurposing: Confirmatory screen for DAOY cells (AID 1347114). Also: nearly all actives have a fitted effect of over 65% in size. Also: potency is read from the fitted curve at half-maximal effect. The essentials: (§2)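 Viability measured as metabolically active cells via CellTiter-Glo luminescence following 48 hours of compound exposure, 11-point dilutions in confirmatory testing. 500-1,000 cells/well plated 5 hours before dosing; controls were DMSO and 2.3 µM bortezomib.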

Assay [5] is described as follows: qHTS of pediatric cancer cell lines to identify multiple opportunities for drug repurposing: Confirmatory screen for NB-EBc1 cells (AID 1347115).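 Also: cells exposed to compound for 48 h before the viability read; nearly all actives have a fitted effect of over 45% in size.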 Also: potency is read from the fitted curve at half-maximal effect. In a few lines:
as §1

A short description of assay [6]: qHTS of pediatric cancer cell lines to identify multiple opportunities for drug repurposing: Confirmatory screen for SJ-GBM2 cells (AID 1347116). Also: nearly all actives have a fitted effect of over 60% in size. Also: potency is read from the fitted curve at half-maximal effect. In a few lines:
as §2

Assay [7] is described as follows: qHTS of pediatric cancer cell lines to identify multiple opportunities for drug repurposing: Confirmatory screen for BT-37 cells (AID 1347117). Also: nearly all actives have a fitted effect of over 55% in size. Also: potency is read from the fitted curve at half-maximal effect. In a few lines:
as §1

A short description of assay [8]: qHTS of pediatric cancer cell lines to identify multiple opportunities for drug repurposing: Confirmatory screen for TC32 cells (AID 1347118).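 Also: cells exposed to compound for 48 h before the read; nearly all actives have a fitted effect of over 65% in size.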 Also: potency is read from the fitted curve at half-maximal effect. In a few lines: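 Luminescent ATP read-out (CellTiter-Glo) of metabolically active TC32 cells after 48 h exposure. Concentration-response curves came from 11-point (MIPE, 0.78 nM–46 µM) or 8-point (NPC, 0.59 nM–46 µM) primary titrations; follow-up used 11 points.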

Assay [9] is described as follows: qHTS of pediatric cancer cell lines to identify multiple opportunities for drug repurposing: Confirmatory screen for MG 63 (6-TG R) cells (AID 1347119). Also: nearly all actives have a fitted effect of over 55% in size. Also: potency is read from the fitted curve at half-maximal effect. In a few lines: as §1
The nature of assay [10]: qHTS of pediatric cancer cell lines to identify multiple opportunities for drug repurposing: Confirmatory screen for control Hh wild type fibroblast cells (AID 1347121). Also: nearly all actives have a fitted effect of over 70% in size. In a few lines:
as §1

A short description of assay [11]: qHTS of pediatric cancer cell lines to identify multiple opportunities for drug repurposing: Confirmatory screen for U-2 OS cells (AID 1347122). Also: nearly all actives have a fitted effect of over 65% in size. Also: potency is read from the fitted curve at half-maximal effect. In a few lines:
as §1

Assay [12] is described as follows: qHTS of pediatric cancer cell lines to identify multiple opportunities for drug repurposing: Confirmatory screen for Rh41 cells (AID 1347123).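 Also: 48 h compound exposure; nearly all actives have a fitted effect of over 60% in size.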 Also: potency is read from the fitted curve at half-maximal effect. In a few lines: as §1
Assay [13] is described as follows: qHTS of pediatric cancer cell lines to identify multiple opportunities for drug repurposing: Confirmatory screen for RD cells (AID 1347124). Also: potency is read from the fitted curve at half-maximal effect. The essentials: as §1
The nature of assay [14]: qHTS of pediatric cancer cell lines to identify multiple opportunities for drug repurposing: Confirmatory screen for Rh18 cells (AID 1347125). Also: nearly all actives have a fitted effect of over 55% in size. Also: potency is read from the fitted curve at half-maximal effect. The essentials: as §1
Assay [15] in a line: qHTS of pediatric cancer cell lines to identify multiple opportunities for drug repurposing: Confirmatory screen for Rh30 cells (AID 1347126). Also: nearly all actives have a fitted effect of over 55% in size. Also: potency is read from the fitted curve at half-maximal effect. In a few lines: as §1
Assay [16] in a line: qHTS of pediatric cancer cell lines to identify multiple opportunities for drug repurposing: Confirmatory screen for OHS-50 cells (AID 1347128). Also: potency is read from the fitted curve at half-maximal effect. The essentials:
as §1

Assay [17] in a line: qHTS of pediatric cancer cell lines to identify multiple opportunities for drug repurposing: Confirmatory screen for SK-N-SH cells (AID 1347129).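 Also: cells exposed to compound for 48 h before viability read; nearly all actives have a fitted effect of over 60% in size.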 Also: potency is read from the fitted curve at half-maximal effect. The essentials: as §1
Assay [18] deals with N-terminal Xaa-Pro-Lys N-methyltransferase 1 (Homo sapiens) (UniProt Q9BV86). The assay can be described thus: qHTS Assay for Inhibitors of N-terminal methyltransferase 1 (NTMT1): LOPAC validation of the NTMT1 SAHH-coupled ThioGlo3 Assay (AID 1347143).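 Also: SAH from peptide methylation measured as thiol fluorescence via SAHH coupling and ThioGlo3; nearly all actives have a fitted effect of over 70% in size.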 In a few lines: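 In this qHTS pilot against the LOPAC set, 125nM NTMT1 met compounds tested at multiple concentrations, and fluorescence was normalized to background.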

Assay [19] can be described thus: qHTS of pediatric cancer cell lines to identify multiple opportunities for drug repurposing: Confirmatory screen for Saos-2 cells (AID 1347127). Also: potency is read from the fitted curve at half-maximal effect; nearly all actives have a fitted effect of over 60% in size. In a few lines: as §1
A further assay addresses Furin (Homo sapiens) (UniProt P09958). The assay is described as follows: Furin counterscreen qHTS for Zika virus inhibitors (AID 1347149).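 Also: purified recombinant full-length human furin enzyme at 5 nM; fluorescence gain from furin cutting a BOC-RVRR-AMC peptide substrate over 15 min; top concentration of the series differs between compounds; nearly all actives have a fitted effect of over 70% in size.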 In a few lines:
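Counterscreen measures cleavage of 2 microM BOC-RVRR-AMC, below its ~15 microM Km, by 5 nM full-length human furin at pH 7.0 after a 15-min compound preincubation. Inhibition derives from the 15-min fluorescence increase at 37C.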
A general note: The purpose of a counterscreen is to sort out artefacts and off-target activity.

Sequence of N-terminal Xaa-Pro-Lys N-methyltransferase 1 (Homo sapiens) (Q9BV86 whole entry, looked up): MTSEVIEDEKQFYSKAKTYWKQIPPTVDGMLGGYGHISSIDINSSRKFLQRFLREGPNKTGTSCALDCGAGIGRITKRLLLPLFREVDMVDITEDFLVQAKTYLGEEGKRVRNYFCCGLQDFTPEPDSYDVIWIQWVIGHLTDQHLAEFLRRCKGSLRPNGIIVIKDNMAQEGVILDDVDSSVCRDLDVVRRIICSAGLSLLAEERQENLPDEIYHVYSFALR
Sequence of Furin (Homo sapiens) (P09958 whole entry, looked up): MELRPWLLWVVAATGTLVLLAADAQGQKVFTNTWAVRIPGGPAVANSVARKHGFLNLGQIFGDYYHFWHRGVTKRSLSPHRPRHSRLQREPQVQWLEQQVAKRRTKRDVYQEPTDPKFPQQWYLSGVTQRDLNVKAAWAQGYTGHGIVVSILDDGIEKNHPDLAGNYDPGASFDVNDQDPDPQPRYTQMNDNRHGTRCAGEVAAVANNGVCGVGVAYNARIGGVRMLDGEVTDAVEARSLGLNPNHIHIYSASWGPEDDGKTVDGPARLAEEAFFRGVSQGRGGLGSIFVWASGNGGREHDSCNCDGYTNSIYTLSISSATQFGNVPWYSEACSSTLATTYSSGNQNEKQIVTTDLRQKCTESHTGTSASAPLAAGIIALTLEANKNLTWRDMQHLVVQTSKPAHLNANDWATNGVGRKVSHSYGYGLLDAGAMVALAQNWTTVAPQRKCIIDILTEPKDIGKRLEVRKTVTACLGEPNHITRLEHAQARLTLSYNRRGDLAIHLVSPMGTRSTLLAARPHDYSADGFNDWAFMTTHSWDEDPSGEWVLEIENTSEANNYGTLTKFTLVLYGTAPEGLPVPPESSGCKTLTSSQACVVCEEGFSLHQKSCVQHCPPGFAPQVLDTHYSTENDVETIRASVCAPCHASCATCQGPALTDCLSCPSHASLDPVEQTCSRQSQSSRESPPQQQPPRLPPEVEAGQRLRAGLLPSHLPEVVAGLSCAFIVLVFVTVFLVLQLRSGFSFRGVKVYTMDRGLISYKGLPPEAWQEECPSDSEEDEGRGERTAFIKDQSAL

Regarding `O=P1(NCCCl)OCCCN1CCCl` (centres undefined), the Potency entry in [1], in [2], in [3], in assay [4], in [5] and in assay [6] was “inactive” throughout. In addition, the Potency result in assay [7], in [8], in assay [9], in assay [10], in assay [11] and in assay [12] was “inactive” each time. The Potency entry in assay [13], in assay [14], in [15], in [16] and in assay [17] was “inactive” throughout.

As to `c1ccc(C2CC2)c(OCC2=NCCN2)c1`, the Potency result in assay [18] was “inactive”.

Turning to `O=c1[nH]c2ccccc2n1CCCN1CCC(n2c(=O)[nH]c3cc(Cl)ccc32)CC1`, the Potency in [1] was 5.22 µM (active); in assay [3] it was 9.27 µM (active); in assay [4], 23.3 µM (active); in assay [5], 16.5 µM (active); in assay [6], 13.1 µM (active); in [7] it was 8.27 µM (active). Besides, the Potency in assay [8] was 3.29 µM (active); in [9] it was 6.57 µM (active); in assay [12], 16.5 µM (active); in [14], 9.27 µM (active); in [15], 7.37 µM (active); in assay [19], 10.4 µM (active). The Potency in assay [16] is 13.1 µM (active). Moreover, the Potency result in assay [18] was “inactive”.

On to `C[C@@H]1O[C@@H](O[C@H]2C[C@@H](O)[C@]3(CO)[C@H]4[C@H](O)C[C@]5(C)[C@@H](C6=CC(=O)OC6)CC[C@]5(O)[C@@H]4CC[C@]3(O)C2)[C@H](O)[C@H](O)[C@H]1O`, for which the Potency in [1] was 131 nM (active) and 293 nM (active); in assay [2], 131 nM (active) and 147 nM (active); in assay [3], 329 nM (active) and 414 nM (active); in assay [4], 73.7 nM (active) and 56.2 nM (active); in assay [6], 0.261 µM (active); in assay [7] it was 65.7 nM (active) and 92.8 nM (active). The Potency was 92.8 nM (active) and 165 nM (active) in [8]; 104 nM (active) and 117 nM (active) in assay [9]; 131 nM (active) and 89.1 nM (active) in assay [11]; 46.5 nM (active) and 39.8 nM (active) in assay [12]; 0.117 µM (active) in assay [13]; 0.165 µM (active) in assay [15]. Further, the Potency was 369 nM (active) and 657 nM (active) in [19]; 0.0928 µM (active) in assay [16]; 132 nM (active) and 79.4 nM (active) in assay [17]. The Potency result (in assay [18]; with Furin (Homo sapiens)) was “inactive” each time.
